This note sets out measurements from PMC4336329 (PLoS ONE, 2015).

The campaign covered roughly 310,000 compounds. About 14,000 (4.5%) showed an effect of 50% or more. Effects have a minus sign here. The list comes from a sample in which strong results are over-represented; it also holds similar structures and randomly drawn compounds.
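Further: peak tail current of the secondary pulse compared with the same well before compound.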

human ether-à-go-go-related gene (hERG) potassium channel, sequence (Q12809 whole entry, looked up): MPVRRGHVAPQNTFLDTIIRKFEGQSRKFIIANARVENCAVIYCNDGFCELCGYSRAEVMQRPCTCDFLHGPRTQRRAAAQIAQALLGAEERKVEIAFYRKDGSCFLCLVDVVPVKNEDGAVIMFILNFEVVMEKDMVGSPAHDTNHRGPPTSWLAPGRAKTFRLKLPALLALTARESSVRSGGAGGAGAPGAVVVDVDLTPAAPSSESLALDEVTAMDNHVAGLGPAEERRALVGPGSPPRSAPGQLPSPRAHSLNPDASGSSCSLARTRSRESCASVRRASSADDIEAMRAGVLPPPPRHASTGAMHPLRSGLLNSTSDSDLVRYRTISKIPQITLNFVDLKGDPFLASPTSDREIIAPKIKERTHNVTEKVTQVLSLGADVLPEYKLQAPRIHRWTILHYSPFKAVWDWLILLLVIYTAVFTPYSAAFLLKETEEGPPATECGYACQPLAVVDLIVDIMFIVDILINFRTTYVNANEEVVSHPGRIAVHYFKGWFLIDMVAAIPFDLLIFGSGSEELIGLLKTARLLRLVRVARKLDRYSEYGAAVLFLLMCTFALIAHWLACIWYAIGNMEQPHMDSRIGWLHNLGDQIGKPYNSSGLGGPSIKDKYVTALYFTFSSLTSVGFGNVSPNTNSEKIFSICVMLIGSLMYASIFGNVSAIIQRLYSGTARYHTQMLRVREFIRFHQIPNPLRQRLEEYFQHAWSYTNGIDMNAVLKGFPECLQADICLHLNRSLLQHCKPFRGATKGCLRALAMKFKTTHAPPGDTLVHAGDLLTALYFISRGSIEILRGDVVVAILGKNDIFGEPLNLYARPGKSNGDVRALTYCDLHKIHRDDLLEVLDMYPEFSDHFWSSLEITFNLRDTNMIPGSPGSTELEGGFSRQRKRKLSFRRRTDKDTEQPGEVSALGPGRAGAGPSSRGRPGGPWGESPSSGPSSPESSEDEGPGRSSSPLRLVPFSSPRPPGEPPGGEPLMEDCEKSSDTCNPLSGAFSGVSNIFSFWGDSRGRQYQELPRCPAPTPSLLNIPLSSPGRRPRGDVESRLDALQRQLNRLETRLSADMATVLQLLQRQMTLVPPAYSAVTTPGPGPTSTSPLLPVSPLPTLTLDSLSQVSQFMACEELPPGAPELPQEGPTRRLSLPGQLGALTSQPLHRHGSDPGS

This experiment addresses human ether-à-go-go-related gene (hERG) potassium channel (human, UniProt Q12809). Briefly: primary screen, population patch clamp on CHO cells stably expressing hERG; higher = less effect of the substance.
Turning to `Cc1ccc(NC(=O)C(=O)NCCN2CCN(C(=O)C(c3ccccc3)c3ccccc3)CC2)cc1`, the “hERG current change (%, negative = inhibition) at 10uM” value is -9.93%.

Take `CS(=O)(=O)N(CC(=O)N1CCN(Cc2ccccc2)CC1)c1ccc2c(c1)OCCO2`: the “hERG current change (%, negative = inhibition) at 10uM” value is given as -5.94%.

As for `COc1ccccc1/C=C\C=N\NC(=O)CCn1nnc2ccccc21`, the “hERG current change (%, negative = inhibition) at 10uM” value is -3.44%.

As to `CCCCCN1C=CC=C/C1=C\C=C(C#N)C#N`, the “hERG current change (%, negative = inhibition) at 10uM” value is recorded as -70.9%.

`CN(C)/C=C/C(=C\C(=O)C(F)(F)F)Nc1ccc(C(F)(F)F)cc1`: the “hERG current change (%, negative = inhibition) at 10uM” value was 2.83%.

As to `CCCn1c(/N=C/c2ccccc2O)nc2ccccc21`, the “hERG current change (%, negative = inhibition) at 10uM” value is 13.6%.

In the case of `CC(C)(C)C(=O)NC(=S)NNC(=O)c1sc2ccccc2c1Cl`, the “hERG current change (%, negative = inhibition) at 10uM” value is recorded as 5.79%.

On to `N#C/C(C(=O)N1CCOCC1)=C1\Nc2ccccc2S1`, for which the “hERG current change (%, negative = inhibition) at 10uM” value is listed as 2.1%.

Take `CCn1c(O)c(C=Nc2ccccc2)sc1=O`: the “hERG current change (%, negative = inhibition) at 10uM” value is 13.9%.

For `Cc1c(NC(=O)COC(=O)C23CC4CC(CC(O)(C4)C2)C3)c(=O)n(-c2ccccc2)n1C`, the “hERG current change (%, negative = inhibition) at 10uM” value worked out at 10.1%.

Take `Cl.c1ccc2c(c1)N1CCN=C1N2CCN1CCCCC1`: the “hERG current change (%, negative = inhibition) at 10uM” value was determined as -15.3%.

`CC(=O)OC[C@H]1O[C@@H](Sc2cccc3cccnc23)[C@H](OC(C)=O)[C@@H](OC(C)=O)[C@@H]1OC(C)=O`: the “hERG current change (%, negative = inhibition) at 10uM” value was -11.4%.

With `O=C(CSc1nncn1-c1ccccc1)N1CCCC1`, the “hERG current change (%, negative = inhibition) at 10uM” value is on record as 2.66%.

Turning to `CC(=O)c1ccc(NC(=O)C2C3CCC(C3)C2C(=O)O)cc1` (stereo not shown), the “hERG current change (%, negative = inhibition) at 10uM” value is on record as 17.8%.

`Cc1cc(C)c2sc(N(CCN(C)C)C(=O)c3cc(Cl)sc3Cl)nc2c1.Cl`: the “hERG current change (%, negative = inhibition) at 10uM” value is recorded as 9.32%.

Consider `O=[N+]([O-])c1ccc(N2CCN(S(=O)(=O)c3ccccc3)CC2)cc1`, for which the “hERG current change (%, negative = inhibition) at 10uM” value is -46.9%.

For `CC1=NN(C(=O)c2c(Br)cnn2C)C(O)(C(F)(F)F)C1` (stereo not shown), the “hERG current change (%, negative = inhibition) at 10uM” value was -24.6%.

For the compound `Cc1cc(O)c(NC(=O)c2ccc(Br)o2)cc1C`, the “hERG current change (%, negative = inhibition) at 10uM” value was found to be -7.04%.

For `Cn1ncc(Cl)c1C(=O)NCc1ccc(Cl)cc1`, the “hERG current change (%, negative = inhibition) at 10uM” value was -13.3%.

For the compound `O=C(CN1C(=O)c2cccc3cccc(c23)C1=O)N1CCCCCC1`, the “hERG current change (%, negative = inhibition) at 10uM” value is 9.58%.

For the compound `CN(CC(=O)Nc1ccccc1C(F)(F)F)C(=O)C1CCN(C(=O)c2ccc(Cl)cc2)CC1`, the “hERG current change (%, negative = inhibition) at 10uM” value was found to be -31.8%.

As for `CNC(=S)NC1CC2CCC(C1)N2Cc1ccccc1` (stereo not shown), the “hERG current change (%, negative = inhibition) at 10uM” value is -16.5%.

Consider `Cc1cc(=O)oc2cc(OC(C)C(=O)NC3CCN(Cc4ccccc4)CC3)ccc12` (stereo not shown), for which the “hERG current change (%, negative = inhibition) at 10uM” value is recorded as -79.2%.

Consider `COc1ccccc1OCC(=O)NCCS(=O)(=O)N1CCN(c2ccc(F)cc2)CC1`, for which the “hERG current change (%, negative = inhibition) at 10uM” value was -60.8%.

For the compound `CSCCC(NS(=O)(=O)c1ccccc1F)C(=O)Nc1ccncc1` (stereo not shown), the “hERG current change (%, negative = inhibition) at 10uM” value is -10.8%.

Turning to `O=C(C1=C(O)C(=O)N(CC2CCCO2)C1c1ccc(Cl)cc1)c1ccco1` (stereo not shown), the “hERG current change (%, negative = inhibition) at 10uM” value turned out to be 12.3%.

Regarding `Cc1cc(Nc2c(C#N)c(N)nn2C)ccc1F`, the “hERG current change (%, negative = inhibition) at 10uM” value was 6.99%.

With `O=C1c2ccccc2C(=O)N1CCCCN(C(=O)c1cccc([N+](=O)[O-])c1)c1ccc(Cl)cc1`, the “hERG current change (%, negative = inhibition) at 10uM” value is -7.96%.

Regarding `O=S(=O)(Nc1ccccc1F)c1ccc(Cl)nc1`, the “hERG current change (%, negative = inhibition) at 10uM” value is 5.63%.

With `CCCCCCCCS(=O)C1CS(=O)(=O)CC1O` (stereo not shown), the “hERG current change (%, negative = inhibition) at 10uM” value is 5.75%.

As for `CCCCCCC1CC(CCC(=O)Nc2ccc([N+](=O)[O-])cc2)C(=O)O1` (stereo not shown), the “hERG current change (%, negative = inhibition) at 10uM” value is given as 3.95%.

`CCc1ccccc1NC(=S)N(CCN(C)C)C(C)c1ccccn1` (stereo not shown): the “hERG current change (%, negative = inhibition) at 10uM” value is -30.8%.

As for `COc1cc(CNCc2ccccn2)ccc1OCC(N)=O.Cl`, the “hERG current change (%, negative = inhibition) at 10uM” value is -0.0507%.

For the compound `CC(=O)c1cc(C(=O)N2CCCC(C(=O)c3ccc(Cl)cc3)C2)cs1` (stereo not shown), the “hERG current change (%, negative = inhibition) at 10uM” value is -31.9%.

For the compound `O=C(O)C(=O)O.c1csc(-c2nnc(N3CCCCCC3)c3ccccc23)c1`, the “hERG current change (%, negative = inhibition) at 10uM” value came to -20.9%.

`COc1cc(NC(=O)c2cccc(C)c2)c(OC)cc1NC(=O)CN1CCOCC1`: the “hERG current change (%, negative = inhibition) at 10uM” value was -3.88%.

On to `O=[N+]([O-])c1ccc(-n2cnc3ccccc32)c([N+](=O)[O-])c1`, for which the “hERG current change (%, negative = inhibition) at 10uM” value was -57.8%.

For the compound `Oc1ccc(Nc2nnc(-c3ccc(O)cc3)c3ccccc23)cc1`, the “hERG current change (%, negative = inhibition) at 10uM” value is 24.3%.

Regarding `O=C(CCN1CCN(c2ccc([N+](=O)[O-])cc2)CC1)c1ccc(Cl)cc1`, the “hERG current change (%, negative = inhibition) at 10uM” value is -72.4%.

Take `Cc1cc(=O)n2c3ccccc3n(CC(O)CN3CCCC3)c2c1C#N` (stereo not shown): the “hERG current change (%, negative = inhibition) at 10uM” value was -44.8%.

Take `Cc1ccc(S(=O)(=O)Cc2ccc(C(=O)N3CCc4ccccc4C3)o2)cc1`: the “hERG current change (%, negative = inhibition) at 10uM” value is reported as -62.2%.

`Cc1ccc(S(=O)(=O)N(CC2CO2)c2cc(Cl)ccc2Cl)cc1` (stereo not shown): the “hERG current change (%, negative = inhibition) at 10uM” value is on record as -6.93%.

Consider `O=C(CN1CCC(n2nnc3cc(F)ccc32)CC1)Nc1ccccc1N1CCOCC1`, for which the “hERG current change (%, negative = inhibition) at 10uM” value is listed as -66.6%.

Regarding `COC(=O)c1c(NC(=O)CSc2nnc(Cn3nnc4ccccc43)n2C)sc(C)c1C`, the “hERG current change (%, negative = inhibition) at 10uM” value is given as -62.7%.

For the compound `O=C(COc1cccc(Cl)c1)NCc1ccccc1`, the “hERG current change (%, negative = inhibition) at 10uM” value stood at 18.9%.

On to `CCn1ncc(-c2csc(N)n2)c1C`, for which the “hERG current change (%, negative = inhibition) at 10uM” value came out at 0.511%.

Turning to `CCCCC(CC)C(=O)Nc1cc(C(=O)NCCC)ccc1N1CCC2(CC1)CC(c1ccccc1)=NO2` (stereo not shown), the “hERG current change (%, negative = inhibition) at 10uM” value is listed as -64.6%.

`CC(=O)NC1CC2CCCC(C1)N2S(=O)(=O)c1ccccc1` (stereo not shown): the “hERG current change (%, negative = inhibition) at 10uM” value is reported as 16.3%.

Consider `O=C(CCCC(=O)OCC(F)(F)C(F)F)Nc1ccccc1F`, for which the “hERG current change (%, negative = inhibition) at 10uM” value turned out to be 14.8%.

Regarding `CN1CCN(CC#CCOc2ccc(Cl)cc2)CC1.O=C(O)C(=O)O`, the “hERG current change (%, negative = inhibition) at 10uM” value is -0.0359%.

For `Cn1cccc1C(=O)NC(=O)COC(=O)CCNS(=O)(=O)c1cccc(C(F)(F)F)c1`, the “hERG current change (%, negative = inhibition) at 10uM” value is on record as -52.4%.

Turning to `CS(=O)(=O)c1ccc(C(=O)Nc2cccc(-c3nc4ccccc4[nH]3)c2)cc1`, the “hERG current change (%, negative = inhibition) at 10uM” value worked out at 16%.

Take `O=C(c1ccc(NS(=O)(=O)c2cccc3cccnc23)cc1)N1CCCCC1`: the “hERG current change (%, negative = inhibition) at 10uM” value was 12%.

`COc1cccc(CCNC(=O)C2CCCN(c3ncnc4c3nc3n4CCCCC3)C2)c1OC` (stereo not shown): the “hERG current change (%, negative = inhibition) at 10uM” value is on record as -74.7%.

In the case of `Cc1ccc(CNS(=O)(=O)c2ccc(F)c(F)c2)n1C`, the “hERG current change (%, negative = inhibition) at 10uM” value stood at 15.3%.
